“And” between values parts separate entries of the source, which are not always exact repeats. Equal values may be shown once. The campaign covered roughly 5,500 compounds. About 2,000 (36%) were called active. Not shown: some 18% with an inconclusive outcome. Rule as the data show it: active = normalized growth mostly below about 0.91 (no sharp cut-off); inconclusive = no clear call, values can overlap the other calls; inactive = mostly above about 0.92. The list shows a part of the results.
Assay: chemical genetic growth profiling, strain panel (AID 1159580);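 also: tested at 20 µM; growth read once vehicle control cultures reached saturation at 30 °C; 1 = growth at the plate median or of vehicle wells; lower values mean less growth of the strain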
Details: S. cerevisiae deletion strains, growth OD

Measured: normalized growth

CC1OC(O[C@H]2/C=C/C=C/C=C/C=C/C=C/C=C/C=C/[C@H](C)[C@@H](O)[C@@H](C)[C@H](C)OC(=O)CC(O)CC(O)CCC(O)C(O)CC(O)C[C@]3(O)C[C@H](O)C(C(=O)O)C(C2)O3)C(O)[C@H](N)C1O (stereo partly drawn)
1.01 (inactive) and 0.099 (active): locus YHR030C, strain SLT2, stronger effect = lower value
0.993 (inactive) and 0.102 (active): locus YJL095W, strain BCK1, stronger effect = lower value
active: locus YAL021C, strain ccr4, stronger effect = lower value 0.0628 | locus YAL026C, strain drs2, stronger effect = lower value 0.059 | locus YBR171W, strain sec66, stronger effect = lower value 0.0768 | locus YCR088W, strain abp1, stronger effect = lower value 0.0609 | locus YDL005C, strain med2, stronger effect = lower value 0.0884 | locus YDR001C, strain nth1, stronger effect = lower value 0.0792 | locus YDR069C, strain doa4, stronger effect = lower value 0.0722 | locus YDR137W, strain rgp1, stronger effect = lower value 0.252 | locus YDR159W, strain sac3, stronger effect = lower value 0.696 | locus YDR195W, strain ref2 0.132 | locus YDR334W, strain swr1, stronger effect = lower value 0.115 | locus YDR335W, strain msn5, stronger effect = lower value 0.508 | locus YDR392W, strain spt3, stronger effect = lower value 0.07 | locus YEL003W, strain gim4, stronger effect = lower value 0.0549 | locus YEL037C, strain rad23, stronger effect = lower value 0.193 | locus YEL061C, strain CIN8 (second series), stronger effect = lower value 0.064 | locus YER016W, strain bim1, stronger effect = lower value 0.819 | locus YER111C, strain swi4, stronger effect = lower value 0.0759 | locus YER155C, strain BEM2 (second series), stronger effect = lower value 0.778 | locus YFR010W, strain ubp6, stronger effect = lower value 0.065 | locus YGL086W, strain mad1, stronger effect = lower value 1.07 [resistant] | locus YGL227W, strain vid30, stronger effect = lower value 0.0641 | locus YGL240W, strain doc1, stronger effect = lower value 0.856 | locus YGL253W, strain hxk2, stronger effect = lower value 0.0796 | locus YHR013C, strain ard1, stronger effect = lower value 1.38 [resistant] | locus YHR079C, strain IRE1, stronger effect = lower value 0.111 | locus YHR142W, strain chs7, stronger effect = lower value 0.843 | locus YJL092W, strain hpr5, stronger effect = lower value 0.0636 | locus YJL115W, strain asf1, stronger effect = lower value 0.893 | locus YJL129C, strain trk1, stronger effect = lower value 0.0757 | locus YKR026C, strain gcn3, stronger effect = lower value 0.0616 | locus YLL001W, strain dnm1, stronger effect = lower value 0.0851 | locus YLL026W, stronger effect = lower value 0.0668 | locus YLL041C, strain sdh2, stronger effect = lower value 0.0791 | locus YLR027C, strain aat2, stronger effect = lower value 0.0727 | locus YLR113W, strain HOG1, stronger effect = lower value 0.125 | locus YLR221C, strain rsa3, stronger effect = lower value 0.342 | locus YLR342W, strain FKS1, stronger effect = lower value 0.807 | locus YLR357W, strain rsc2, stronger effect = lower value 0.123 | locus YLR370C, strain arc18, stronger effect = lower value 0.112 | locus YLR384C, strain iki3, stronger effect = lower value 0.754 | locus YML120C, strain ndi1, stronger effect = lower value 0.0569 | locus YMR058W, strain fet3, stronger effect = lower value 0.0612 | locus YMR125W, strain sto1, stronger effect = lower value 0.0674 | locus YMR129W, stronger effect = lower value 0.0583 | locus YMR205C, strain PFK2, stronger effect = lower value 0.105 | locus YMR231W, strain pep5, stronger effect = lower value 0.881 | locus YNL071W, strain lat1, stronger effect = lower value 0.252 | locus YNL248C, strain rpa49, stronger effect = lower value 0.0699 | locus YNL322C, strain KRE1 (second series), stronger effect = lower value 0.092 | locus YOR001W, strain rrp6, stronger effect = lower value 0.0632 | locus YOR080W, strain dia2, stronger effect = lower value 0.389 | locus YOR231W, strain MKK1, stronger effect = lower value 0.109 | locus YOR290C, strain snf2, stronger effect = lower value 0.0611 | locus YPL078C, strain atp4, stronger effect = lower value 0.157 | locus YPL106C, strain sse1, stronger effect = lower value 0.319 | locus YPL240C, strain hsp82, stronger effect = lower value 0.108 | locus YPL256C, strain CLN2, stronger effect = lower value 0.122
inactive: locus YAL030W, strain snc1, stronger effect = lower value 0.995 | locus YBL061C, strain skt5, stronger effect = lower value 1 | locus YBR009C, strain hhf1, stronger effect = lower value 0.987 | locus YBR021W, strain FUR4, stronger effect = lower value 1.02 | locus YBR023C, strain chs3, stronger effect = lower value 0.957 | locus YBR229C, strain ROT2, stronger effect = lower value 0.996 | locus YBR231C, strain swc5, stronger effect = lower value 0.912 | locus YBR279W, strain paf1, stronger effect = lower value 0.984 | locus YCL011C, strain gbp2, stronger effect = lower value 1 | locus YCL016C, strain dcc1, stronger effect = lower value 0.996 | locus YCL029C, strain bik1, stronger effect = lower value 1.02 | locus YCL069W, strain vba3, stronger effect = lower value 0.977 | locus YDL035C, strain GPR1, stronger effect = lower value 1 | locus YDL040C, strain nat1, stronger effect = lower value 1.01 | locus YDL074C, strain BRE1, stronger effect = lower value 1.03 | locus YDL101C, strain DUN1, stronger effect = lower value 1 | locus YDL134C, strain PPH21, stronger effect = lower value 0.986 | locus YDL185W, strain tfp1, stronger effect = lower value 1.04 | locus YDL192W, strain arf1, stronger effect = lower value 1.01 | locus YDR101C, strain arx1, stronger effect = lower value 1.06 | locus YDR162C, strain NBP2, stronger effect = lower value 0.974 | locus YDR297W, strain sur2, stronger effect = lower value 0.981 | locus YDR318W, strain mcm21, stronger effect = lower value 0.999 | locus YDR388W, stronger effect = lower value 1.02 | locus YDR502C, strain sam2, stronger effect = lower value 1.01 | locus YEL061C, strain CIN8, stronger effect = lower value 1.01 | locus YER015W, strain faa2, stronger effect = lower value 1 | locus YER110C, stronger effect = lower value 1.01 | locus YER155C, strain BEM2, stronger effect = lower value 1 | locus YER167W, strain BCK2, stronger effect = lower value 1.01 | locus YGL078C, strain dbp3, stronger effect = lower value 1 | locus YGL167C, strain pmr1, stronger effect = lower value 1.05 | locus YGL173C, strain kem1, stronger effect = lower value 0.982 | locus YGL248W, strain PDE1, stronger effect = lower value 0.964 | locus YGR135W, strain pre9, stronger effect = lower value 0.997 | locus YGR229C, strain SMI1, stronger effect = lower value 0.904 | locus YGR252W, strain gcn5, stronger effect = lower value 0.952 | locus YHR027C, strain rpn1, stronger effect = lower value 0.991 | locus YHR079C, strain IRE1 (second series), stronger effect = lower value 1.01 | locus YHR094C, strain hxt1, stronger effect = lower value 1.01 | locus YHR129C, strain ARP1, stronger effect = lower value 1.01 | locus YHR200W, strain rpn10, stronger effect = lower value 1.02 | locus YIL066C, strain RNR3, stronger effect = lower value 0.996 | locus YIL073C, strain SPO22, stronger effect = lower value 1.11 | locus YIL125W, strain kgd1, stronger effect = lower value 1.01 | locus YIR030C, strain dcg1, stronger effect = lower value 1.01 | locus YJL095W, strain BCK1 (second series), stronger effect = lower value 1 | locus YJL134W, strain LCB3, stronger effect = lower value 1.01 | locus YJL154C, strain vps35, stronger effect = lower value 0.987 | locus YJL164C, strain tpk1, stronger effect = lower value 0.996 | locus YJL166W, strain qcr8, stronger effect = lower value 0.987 | locus YJL168C, strain set2, stronger effect = lower value 1.01 | locus YJL187C, strain SWE1 (second series), stronger effect = lower value 0.99 | locus YJR043C, strain POL32, stronger effect = lower value 0.95 | locus YJR066W, strain TOR1, stronger effect = lower value 1.01 | locus YJR075W, strain HOC1, stronger effect = lower value 1.03 | locus YKL009W, strain mrt4, stronger effect = lower value 0.963 | locus YKL068W, stronger effect = lower value 0.997 | locus YKL085W, strain MDH1 (second series), stronger effect = lower value 1 | locus YKL085W, strain MDH1, stronger effect = lower value 1 | locus YKL160W, strain elf1, stronger effect = lower value 0.975 | locus YKR001C, strain vps1, stronger effect = lower value 1.04 | locus YKR091W, strain srl3, stronger effect = lower value 1.01 | locus YLR039C, strain RIC1, stronger effect = lower value 1.07 | locus YLR058C, strain SHM2, stronger effect = lower value 0.984 | locus YLR102C, strain apc9, stronger effect = lower value 1.02 | locus YLR258W, strain gsy2, stronger effect = lower value 0.981 | locus YLR262C, strain YPT6 (second series), stronger effect = lower value 0.936 | locus YLR262C, strain YPT6, stronger effect = lower value 1.07 | locus YLR268W, strain sec22, stronger effect = lower value 1.06 | locus YLR320W, strain mms22, stronger effect = lower value 0.917 | locus YLR330W, strain CHS5, stronger effect = lower value 1.02 | locus YLR342W, strain FKS1 (second series), stronger effect = lower value 1.04 | locus YLR371W, strain rom2, stronger effect = lower value 1.03 | locus YLR418C, strain cdc73, stronger effect = lower value 0.973 | locus YML016C, strain PPZ1, stronger effect = lower value 0.986 | locus YML032C, strain rad52, stronger effect = lower value 0.996 | locus YML124C, strain tub3, stronger effect = lower value 1.01 | locus YMR078C, strain ctf18, stronger effect = lower value 1.02 | locus YMR223W, strain ubp8, stronger effect = lower value 0.992 | locus YMR263W, strain SAP30, stronger effect = lower value 1 | locus YMR307W, strain GAS1, stronger effect = lower value 0.768 | locus YNL067W, strain RPL9B, stronger effect = lower value 0.982 | locus YNL153C, strain GIM3, stronger effect = lower value 0.994 | locus YNL183C, strain NPR1, stronger effect = lower value 0.994 | locus YNL209W, strain ssb2, stronger effect = lower value 0.993 | locus YNL233W, strain BNI4, stronger effect = lower value 0.982 | locus YNL250W, strain rad50, stronger effect = lower value 1 | locus YNL271C, strain bni1, stronger effect = lower value 1.01 | locus YNL298W, strain CLA4, stronger effect = lower value 1.01 | locus YNL307C, strain MCK1, stronger effect = lower value 1.03 | locus YNR049C, strain mso1, stronger effect = lower value 0.991 | locus YNR052C, strain pop2, stronger effect = lower value 0.983 | locus YOL012C, strain htz1 0.984 | locus YOL147C, strain pex11, stronger effect = lower value 1.01 | locus YOR061W, strain CKA2, stronger effect = lower value 1.01 | locus YOR069W, strain VPS5, stronger effect = lower value 0.994 | locus YOR070C, strain gyp1, stronger effect = lower value 0.971 | locus YOR083W, strain WHI5, stronger effect = lower value 0.956 | locus YOR106W, strain vam3, stronger effect = lower value 0.983 | locus YOR136W, strain idh2, stronger effect = lower value 1.02 | locus YOR144C, strain elg1, stronger effect = lower value 1.01 | locus YOR184W, strain ser1, stronger effect = lower value 1 | locus YOR265W, strain rbl2, stronger effect = lower value 0.987 | locus YOR270C, strain vph1, stronger effect = lower value 0.792 | locus YOR316C, strain cot1, stronger effect = lower value 1.02 | locus YPL051W, strain arl3, stronger effect = lower value 1 | locus YPL241C, strain CIN2, stronger effect = lower value 1.01 | locus YPR119W, strain clb2, stronger effect = lower value 1.01 | locus YPR141C, strain kar3, stronger effect = lower value 1.01 | locus YPR163C, strain tif3, stronger effect = lower value 1.03 | locus YPR167C, strain met16, stronger effect = lower value 1.03 | strain wtn01, stronger effect = lower value 1.07

— PubChem BioAssay AID1159580 (chemical genetic matrix, 2015)
